Reference: the OligoGym collection

biological target: NELL2; test: pooled miR-30 sensor sort-seq; sequence = guide strand; settings: shRNA

First: TCGACAGCTACAAACAGCCCTG
Second: TAAGACGTCAATCTGTAGGGAA
The sensor-assay potency score (higher = more potent) of the first is lower: -0.27 for the first, 0.711 for the second.

Going from TGTCACATTGAACAAAACCATC to TTACAAACTTTGCAACAGCTGT, the sensor-assay potency score (higher = more potent) rises from -1.67 to -0.672.

Compared with TTTCACAATAGCACTGATCCAA, TTATTTCTCTGTCCTAGCCAAA is lower in sensor-assay potency score (higher = more potent): 0.272 for the first, -1.55 for the second.

Going from TTGCATGTCGTTCCATTCCCTG to TAACCTTTACAAACTTTGCAAC, the sensor-assay potency score (higher = more potent) rises from -1.03 to -0.975.

First: TTGTGATACACTCATCATGTTC
Second: TAAAATATCCTGTAGCTCCATG
The sensor-assay potency score (higher = more potent) of the first is lower: -1.15 for the first, -0.475 for the second.

TAGAGTTTCACACTGGATGGTT was tested, and the sensor-assay potency score (higher = more potent) was 0.431.

biological target: NETO2; test: as above; settings: shRNA

First: TAATCCACATGAATCTCCCTGT
Second: TAACAACACTTTGAGGACCGAG
The sensor-assay potency score (higher = more potent) of the first is higher: 0.411 for the first, -0.0442 for the second.

Going from TTAATCCACATGAATCTCCCTG to TTGACGTGGAGCAGCTTCCAAA, the sensor-assay potency score (higher = more potent) falls from 0.06 to -1.08.

Going from TTAACATATATAGACTGCCTGA to TTGCTCGAAATCCCAGTCCTTC, the sensor-assay potency score (higher = more potent) rises from -0.881 to -0.463.

Going from TTCTTTGACGTGGAGCAGCTTC to TTATTAACAACACTTTGAGGAC, the sensor-assay potency score (higher = more potent) rises from -0.587 to -0.45.

Going from TAAATGAATATTTTGCTCGAAA to TTGATAATCTAGGAACCTCAAA, the sensor-assay potency score (higher = more potent) falls from -0.895 to -1.24.

Compared with TTGTTTTCTCCTCTTGTTCTAC, TTTCAATAGAACTGCTTCCATC is lower in sensor-assay potency score (higher = more potent): -0.539 for the first, -1.24 for the second.

biological target: NEURL2; test: as above; settings: shRNA

Going from TTGTGGAAGCAAACACGTCCAC to TAGGCGGCACAGAGTCTGCAGG, the sensor-assay potency score (higher = more potent) falls from -0.451 to -1.34.

Going from ATGATGTGCATGTCGGCCGTGC to TCTTTGTGGAAGCAAACACGTC, the sensor-assay potency score (higher = more potent) falls from -0.877 to -1.58.

First: TTTATTTCTGGTCTTGGCTGGC
Second: TATGGTTCCACGAGGAGGGTTG
The sensor-assay potency score (higher = more potent) of the first is higher: -0.107 for the first, -0.457 for the second.

First: TTTCTCCTCGATCTCGACCAGG
Second: TGTGGAAGCAAACACGTCCACC
The sensor-assay potency score (higher = more potent) of the first is higher: -0.592 for the first, -1.66 for the second.

First: TTCTCCTCGATCTCGACCAGGA
Second: ATCGGGCAGAGAAAACTCGGGA
The sensor-assay potency score (higher = more potent) of the first is higher: -0.684 for the first, -0.832 for the second.

AAACACGTCCACCACCGCGTAG gave a sensor-assay potency score (higher = more potent) of -1.26.

biological target: NEUROD6; test: as above; settings: shRNA

First: TAATTCATCTTGCATTGTGAGA
Second: TTTTCATCTTCCTCTTCCCTGT
The sensor-assay potency score (higher = more potent) of the first is lower: -0.914 for the first, -0.025 for the second.

Going from TTTGTCTTAATTAGACAGGGGA to TTCTCTAGAAAACTTTCTGCAC, the sensor-assay potency score (higher = more potent) falls from -0.0326 to -0.894.

Going from TAAGTTGTCCAGAGCGTCGTTG to TGTCTCCTGAACTTGACCCTTT, the sensor-assay potency score (higher = more potent) rises from -0.475 to -0.00785.
